# Assay results: PubChem BioAssay (NCI)
# The panel holds about 83,000 compounds, 20% with a hit somewhere; the sample as a whole holds those more often.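 The test compound was applied at a single concentration to cells in 96-well plates for 48 hours, and percent growth was recorded.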 A number with no mark means an inactive call. Active and inactive are the calls of the source. Rule for the calls: active = growth percent below 10; inactive = the rest.
# System: U251 CNS
# Experiment: NCI-60 one-dose screen, 48 h (100 = growth as untreated, 0 = no growth, -100 = all killed)
# Conditions: 10 µM
row,SMILES,growth
1,Cc1ccc(-n2nnc3c(sc4ccccc43)c2=O)cc1,18%
2,Nc1ccn([C@@H]2O[C@H](COP(=O)(O)O[C@@H]3C[C@H](n4cc(F)c(=O)[nH]c4=O)O[C@@H]3COP(=O)(O)O[C@@H]3C[C@H](n4cc(F)c(=O)[nH]c4=O)O[C@@H]3COP(=O)(O)O[C@@H]3C[C@H](n4cc(F)c(=O)[nH]c4=O)O[C@@H]3COP(=O)(O)O[C@@H]3C[C@H](n4cc(F)c(=O)[nH]c4=O)O[C@@H]3COP(=O)(O)O[C@@H]3C[C@H](n4cc(F)c(=O)[nH]c4=O)O[C@@H]3COP(=O)(O)O[C@@H]3C[C@H](n4cc(F)c(=O)[nH]c4=O)O[C@@H]3COP(=O)(O)O[C@@H]3C[C@H](n4cc(F)c(=O)[nH]c4=O)O[C@@H]3COP(=O)(O)O[C@@H]3C[C@H](n4cc(F)c(=O)[nH]c4=O)O[C@@H]3COP(=O)(O)O[C@@H]3C[C@H](n4cc(F)c(=O)[nH]c4=O)O[C@@H]3COP(=O)(O)O[C@@H]3C[C@H](n4cc(F)c(=O)[nH]c4=O)O[C@@H]3COP(=O)(O)OCCOCCOCCOCCOCCOCCO)[C@H](O)C2O)c(=O)n1 (some centres not stated),30.3%
3,COc1ccc(-c2nnc(COc3ccc(NC(=O)Nc4cccc(C(F)(F)F)c4)cc3F)o2)cc1,48.1%
4,Fc1ccc(Nc2ccnc(N3CCN(c4ccnc5cc(Cl)ccc45)CC3)n2)cc1,47%
5,CCOC(=O)c1cc(-c2ccccc2)nc(N)n1,98.3%
6,CC1(CO)CCCC12OCCO2 (configuration not stated),102%
7,CCc1c(C)[nH]c(=O)c(C(N)=O)c1C#N,99.4%
8,CCOc1ccc2c(c1)CC[C@@H]1[C@@H]2CC[C@]2(C)[C@@H](O)[C@@H](O)C[C@@H]12,95%
9,COc1ccc(OC)c([N+](=O)[O-])c1C=O,105%
10,CCOC(=O)Nc1ccc2c(c1)C(=O)N(CC)c1ccccc1O2,18.7%
11,Cc1ccc(C)c2c1sc1nc3n[nH]c(N)c3c(=N)n12,100%
12,c1ccc(CC(NCCNC(Cc2ccccc2)c2ccccc2)c2ccccc2)cc1 (configuration not stated),13%
13,Cc1ccc2nc(-c3ccc(OCC(=O)N=Nc4c(O)[nH]c5ccccc45)cc3)[nH]c2c1,6.05% (active)
14,COc1ccc2c(=O)cc(C(Cl)(Cl)Cl)oc2c1,-0.183% (active)
15,c1ccc(OCCC[P+](c2ccccc2)(c2ccccc2)c2ccccc2)cc1,8.33% (active)
16,COc1cc(CSc2nc3ccc(C)cc3c(=O)n2Cc2ccccc2)cc(OC)c1OC,33.1%
17,C[N+]1=C(/C=C/c2ccc(I)cc2)C(C)(C)c2ccccc21,40.6%
18,COc1ccccc1S(=O)(=O)Nc1ccc2c(c1)CN(C)C(=O)N2,50%
19,CCC(O)c1ccc(Br)cc1NC(=O)c1cccc(Cl)c1 (configuration not stated),11.7%
20,CCCCn1c(=O)[nH]c(N)c(C(c2ccc(Cl)cc2)c2c(N)[nH]c(=O)n(CCCC)c2=O)c1=O,35.8%
21,COc1ccc(C(=O)/C=C/c2cc(-c3ccc4c(c3)OCO4)n[nH]2)cc1OC,31.8%
22,COc1ccc2oc(=O)cc(C(c3ccc[nH]3)c3ccc[nH]3)c2c1,-7.61% (active)
